This passage reports sensor-assay potency score (higher = more potent) results from the OligoGym collection.
Note: reference of the scale not given here.

One experiment concerns the target GALNT9. In words: pooled miR-30 sensor sort-seq; sequence = guide strand. Particulars: shRNA.
Consider TTTGTCGCTGTCCATGTCCTCC, for which the sensor-assay potency score (higher = more potent) was -0.772.

Sequence TGATGTGTGACTTAGGTCTTGG gave a sensor-assay potency score (higher = more potent) of 0.117. Still for that read-out and setting: as for TTACCAGACCACAAGGAGCTGC, the figure is -0.143; as for TTTGGACATCTCCACCTCCAGG, -1.41. Same read-out and setting: as for TTCGACATGGGGATGTTCCAGG, the figure is -0.845; as for TAGTAGTCAATGTCGTTGTTGT, 0.0429. As for TTGTAGACCCTCATCTCCGGGT, the sensor-assay potency score (higher = more potent) is -0.631.

With TTGCTGTTTCTCACCTCTCCGT, the sensor-assay potency score (higher = more potent) is -0.669. Same read-out and setting: as for ATAGTAGTCAATGTCGTTGTTG, the figure is -0.487.

Another experiment has as its target GALNTL4. The experiment is described as above. The settings on record: shRNA.
On to TTGATATCATACCATCACCTAC, for which the sensor-assay potency score (higher = more potent) is -1.18.

TTGTCATCATCATCCACGGTGG came in with a sensor-assay potency score (higher = more potent) of -0.503. Still for that read-out and setting: as for TTTGTCTTCCTCCAGCTTCTTG, the figure is -1.15; as for TTGACGTCCACCAGGCATCGGT, -0.813; as for TACTCTTCTATCTCAAAGTTGT, -0.112. The sequence TCGGTTGTCATCATCATCCACG showed a sensor-assay potency score (higher = more potent) of -0.664. The same measure, in the same setting: as for ATATTCGGTCAGCTTCTCCTTC, the figure is -0.121.

TGGATCTGCTGACTGCTCGTGT yielded a sensor-assay potency score (higher = more potent) of -0.605.

In the case of TTCCTCCAGCTTCTTGTCGGGC, the sensor-assay potency score (higher = more potent) was -1.36. Still for that read-out and setting: under AATAGTTTGATATCATACCATC stands -1.73; under TTCAGTTCCTCGTTACTGCTGT, 0.73.

The next experiment has as its target GALT. The description is as above. The settings on record: shRNA.
For TAGCAGGGGCTCTCCATGCTGA, the sensor-assay potency score (higher = more potent) was -0.945. Still for that read-out and setting: under TTCCTTCCTGAGTAGCTCCTGG stands -0.401; under TTGTCAAACAGGAAGGTGCTAT, -0.0645.

Sequence AAGCATTTCGTAGCCAACCATG gave a sensor-assay potency score (higher = more potent) of -1.22. In the case of TGAATTTCCGGACAGTGGCAGA, the sensor-assay potency score (higher = more potent) was -0.779. In the case of TTTTCAAAGATCTGCACCCAAG, the sensor-assay potency score (higher = more potent) is -1.61. TTGCCCGGAAGGTTGCTGCTGC yielded a sensor-assay potency score (higher = more potent) of -0.354. On to TTCACCTCTCCGTTGGCTCGGA, for which the sensor-assay potency score (higher = more potent) is -0.467.

As for TAATTCAGCAAGACTGTTGAAA, the sensor-assay potency score (higher = more potent) worked out at 0.0574. The same measure, in the same setting: under TAGATCATCACGCTCAGCAGGG stands -0.0859; under TTTGTTTTCAAAGATCTGCACC, -0.471. Still for that read-out and setting: as for TACTAACCAGTGCTCACTGGTT, the figure is -0.859; as for TAGCCAACCATGAATTTCCGGA, -0.189. On the same count and under the same terms, under TATAGGCCTGCTGAGATCGCTC stands -0.708; under TGAGCAAGCATTTCGTAGCCAA, -0.524; under TATCTGGCAGGAAACTGCTGGC, -0.854. AAAGAGGTTGTCATACTTGGTC displayed a sensor-assay potency score (higher = more potent) of -0.351. Turning to AAGAGCTTCTTCATGATGGAGG, the sensor-assay potency score (higher = more potent) is -0.296.

TTGGTCAAGAGCTTCTTCATGA returned a sensor-assay potency score (higher = more potent) of -0.31.

Sequence AAGGGGACCAGTACTAACCAGT yielded a sensor-assay potency score (higher = more potent) of -0.813.
